Compound activity as filed in PubChem BioAssay.
Shiga toxin inh = inhibitors of Shiga toxin in Vero cells | 9.2% of 290,000 active | inhibition, % at 38.7 µM | AID 2315 | Vero cells, Shiga toxin protein synthesis inhibition reporter; in the data active = inhibition mostly above about 28%, no sharp cut-off; inactive = mostly below about 43%; also: 0% is about no effect
HCV inh = inhibitors of hepatitis C virus infection; Huh7.5.1 HCVcc-Cre infection, luciferase reporter, 44 h; Potency, µM (titrated, usually from 41.8 µM), inactives show at the highest dose activity change, negative = inhibition, hits mostly inhibitors; 3.4% of 340,000 active; AID 651820; also: potency is read from the fitted curve at half-maximal effect; % is scaled to controls: 0 for no effect and ±100 for the full control effect
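1,000 cells/well; 4 h culture; + compound; + HCVcc-Cre (~0.5 moi); 44 h; luciferase substrate, RT 15 min; read 15 sec.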
AMA1-RON2 inh = inhibitors of Plasmodium falciparum AMA1-RON2 interaction; 0.2% of 360,000 active; AlphaScreen AMA1-biotinylated RON2 peptide binding; Potency, µM (highest dose often 58.2 µM), for inactives: at the highest dose activity change, negative = inhibition, most hits filed as inhibitors; AID 720542;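 also: potency is read from the fitted curve at half-maximal effect; 0% = vehicle wells and -100% = peptide control; nearly all actives have a fitted effect of over 45% in size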
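AMA1 (3D7) with his tag at 25 nM final met compounds first, then biotinylated RON2 peptide at 25 nM; detection used donor plus acceptor beads, 10 µg/mL apiece, read by AlphaScreen after 30 min at room temperature.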
Pf growth 48h = P. falciparum growth inhibition at 48 hours (one generation). Potency, µM (doses to about 28.7 µM), without a hit: at the top dose activity change, negative = inhibition, most hits filed as inhibitors. AID 504832. 5.9% of 310,000 active. P. falciparum luciferase growth in erythrocytes, 48 h; also: potency is read from the fitted curve at half-maximal effect; % is scaled to controls: 0 for no effect and ±100 for the full control effect
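In quantitative HTS format, infected erythrocytes bearing luciferase-reporter parasites were treated for a single generation at 37 C. Luminescence after adding detection reagent served as the growth measure.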
Pf growth 96h = inhibits malaria parasite growth, 96 h; Potency, µM (titrated, usually from 28.7 µM), without a hit: at the top dose activity change, negative = inhibition, usual class: inhibitors; P. falciparum luciferase reporter growth, 96 h; 6.9% of 320,000 active; also: potency is read from the fitted curve at half-maximal effect; % is scaled to controls: 0 for no effect and ±100 for the full control effect
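Parasite growth measured via integrated firefly luciferase reporter in P. falciparum. Infected erythrocytes at 2% hematocrit, 0.05% parasitemia final were treated 96 hours at 37 C under 5% CO2, and luminescence was read.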
Cycloheximide cs = counter-screen hit for Shiga toxin inhibitors, cycloheximide | AID 2314 | max response, % | cell reporter, cycloheximide protein synthesis inhibition counterscreen | 12% of 300,000 active; in the data active = max response mostly above about 13%, no sharp cut-off; inactive = mostly below about 14%; also: read at 38.3 µM for the half of the compounds with a filed dose; 0% is about no effect
* marks the source's active call; other numbers are inactive results; i = inactive; u = inconclusive; x = no result shown; [ ] = another dose, or the depositor's remark. The list is not random: actives were taken first. Their share in the collection is about 21%. Unless noted, calls follow the shape of the dose curve; as a rule, active = well fitted curve in the direction sought with a large enough effect; inconclusive = small, poorly fitted or top-dose-only effect, or another doubt; inactive = no such curve, though single readings can be large; an effect the other way counts as inactive or inconclusive.

SMILES	Shiga toxin inh	HCV inh	AMA1-RON2 inh	Pf growth 48h	Pf growth 96h	Cycloheximide cs
NC(=O)[C@@H]1CCCN1Cc1nc(Cc2ccccc2Cl)no1	-2	13%	10%	2%	3.7µM*	-2
CCCCCc1c(C)nc(N2CCOCC2)[nH]c1=O	-9	14%	-29%	-20%	8.3µM*	0
CC(C)(C)C(CO)NC(=O)c1ccc[nH]1 (stereo not given)	x	1%	-2%	38%	34%	x
CC(C)N(C(C)C)S(=O)(=O)c1ccc(N2CCc3ccccc3C2)nc1	58*	-10%	-11%	u	u	32*
O=C(c1cc(-c2ccccc2)on1)N1CCCCCC1	71*	4%	2%	147%	23%	29*
Cc1noc(C)c1-c1ccc(C(=O)NCc2cccnc2)c2occc12	x	x	-5%	x	x	x
CC(=O)Nc1csc2ccccc12	24	8%	16%	8%	15%	-2
CC(C)CC(NC(=O)c1cccs1)c1nnc(SCc2ccc(Cl)c(Cl)c2)n1C (stereo not given)	-12	u	-5%	12µM*	u	-3
O=C(Nc1nc2ccc(S(=O)(=O)N3CCCC3)cc2s1)c1ccccn1	60*	u	88%	u	91%	38*
CCC(O)CNc1nc(SC)nc2sc3c(c12)CCN(C)C3 (stereo not given)	-10	-2%	6%	x	x	-1
Cc1ccc(S(=O)(=O)N2CCCC2CNC(=O)C(=O)NCCN2CCOCC2)cc1 (stereo not given)	x	-17%	-3%	-5%	14%	x
CCc1nc(SCC(=O)Nc2cccc(C(F)(F)F)c2)c2c(=O)n(C)c(=O)n(C)c2n1	-9	u	-8%	9.3µM*	u	-3
CC1CCN(CCCNC(=O)c2cc3c(Cl)nc4ccccc4c3s2)CC1	-6	13µM*	-2%	u	9%	-6
CCSCc1nnc(SCC(=O)Nc2ccc(OC)cc2)n1C	23	13%	8%	13%	u	17
CCCN(CC(=O)Nc1ccc(F)c(F)c1F)C(=O)CN1C(=O)NC2(CCCCC2)C1=O	x	-4%	-3%	x	x	x
CCOC(=O)c1ccccc1OCc1cc(/C=N/NC(=O)c2ccncc2)ccc1OC	7	22%	9%	3%	28%	-5
COc1ccc(C(=O)/C=C/Sc2nc3ccccc3o2)cc1	135*	u	-13%	u	-27%	51*
CCC(CC)c1ncc[nH]1	5	2%	13%	3%	u	-4
O=C(CCc1ccccc1)NCCSc1ccccc1	95*	5%	6%	-13%[5.75 µM]	82%	31*
CCn1cc(C(=O)NC(C)C2CC3CCC2C3)cn1 (stereo not given)	17	0%	21%	-1%	-15%	1
NS(=O)(=O)c1ccc(CCNC(=O)c2ccccc2[N+](=O)[O-])cc1	-4	-6%	3%[2.32 µM]	4%	55%	-2
Cc1cc(C(=O)Nc2ccc(F)cc2F)on1	6	13%	2%	20%	8%	15*
COc1ccc2nc(NC(=O)CSC(C)C(=O)Nc3cc(C)on3)sc2c1 (stereo not given)	x	-7%	19%	-8%	u	x
C(=C\c1ccccc1)/C=N/N1CCN(Cc2ccccc2)CC1	43*	-10%	u	37%	53%	27*
CCC(C(=O)NC(C)(C)C)n1c(-c2ccc3c(c2)OCO3)nc2ccccc21 (stereo not given)	x	x	-6%	x	x	x
SMILES	Shiga toxin inh	HCV inh	AMA1-RON2 inh	Pf growth 48h	Pf growth 96h	Cycloheximide cs
Cc1ccc(-n2nnc(-c3ccnc4ccccc34)n2)cc1	59*	-2%	-2%	300%	95%	29*
C#CCOCCOCCOCCNc1nc(N2CCOCC2)nc(N2CCN(C(=O)[C@H]([C@@H](C)CC)n3cc(CCCCN)nn3)CC2)n1	-17	-19%	-5%	u	8.3µM*	-3
CC(C(=O)O)n1cc(C#N)c(=O)[nH]c1=O (stereo not given)	x	15%	-6%	x	x	x
CC(C)(CC(=O)O)CC(=O)Nc1cc(C(F)(F)F)cc(C(F)(F)F)c1	26	7%	-19%	4%	-4%	-1
O=C(O)c1ccc(NC2=C(Cl)C(=O)c3ccccc3C2=O)cc1	19	u	-5%	u	u	-1
COc1cc(-c2nnc(-c3ccco3)o2)ccc1OCc1ccccc1	59*	u	3%	u	-20%	39*
COc1ccc(Cl)cc1C(=O)Nc1ccc(NC(=O)C(C)C)cc1	26	4µM*	6%	-23%	17%	1
CCCCN(C)CCNC(=O)c1nn(-c2ccc(OC)cc2)c(=O)c2c1c1ccccc1n2C	-8	-16%	-4%	u	2.6µM*	-5
O=C(/C=C\c1ccccc1[N+](=O)[O-])Nc1ccccc1	52*	-25%	6%	101%	1%	39*
CCCNC(=O)c1cc2c(c(-c3cccc(-c4ccccc4F)c3)n1)[C@H](CCO)N(C(=O)CC1CC1)C2	x	x	-1%	x	x	x
O=C(N/N=C/c1ccco1)c1cc(-c2ccccc2)n[nH]1	46*	-7%	68%	u	-23%	20*
Cc1[nH]c(=O)[nH]c(=O)c1S(=O)(=O)N1CCC(C(=O)N2CCN(c3cccc(C(F)(F)F)c3)CC2)CC1	11	u	-10%	10µM*	18%	-6
C=CCN1C(=O)C(CC(=O)Nc2ccc(OCCC)cc2)N(CCCN2CCN(Cc3ccccc3)CC2)C1=S (stereo not given)	-16	10µM*	u	u	u	-5
O=C(COC(=O)c1ccccc1Br)NCCC1=CCCCC1	75*	7%	1%	52%	21%	29*
Cc1ccc(CNC(=O)CCSCc2ccccc2F)cc1	-13	-3%	-13%	x	-21%	11
Cc1c(C(=O)OCC(C)C)[nH]c2c1C(=O)CC(c1ccco1)C2 (stereo not given)	18	u	12%	12µM*	0%	10
CC(C(=O)NC(=O)NC1CCCCC1)N(C)CC(=O)Nc1ccc(F)c(F)c1F (stereo not given)	x	u	96%	u	u	x
O=S(=O)(c1ccccc1)c1cnn(-c2ccccc2)c1-c1ccc(Cl)cc1	3	u	-10%	12µM*	2.9µM*	-1
NC(=O)CC(NC(=O)c1ccccc1)c1ccc(NCc2ccccc2)c([N+](=O)[O-])c1 (stereo not given)	7	10µM*	-1%	u	9.3µM*	9
Nc1cc(=O)[nH]c(SCC(=O)N2CCC(Cc3ccccc3)CC2)n1	x	14µM*	25%	u	-28%	x
O=C1C2C3C=CC(CC3)C2C(=O)N1/N=C/c1c[nH]c2ccccc12 (stereo not given)	125*	2%	-2%	169%	78%	52*
NS(=O)(=O)c1ccc(NC(=O)/C=C/c2ccccc2[N+](=O)[O-])cc1	22	u	4%	-26%	-19%	-3
Cc1ccc(Cn2nc(C(=O)Nc3ccc(Br)cc3)cc2C)cc1	154*	u	5%	-17%[0.00184 µM]	43%	54*
Cc1nn(Cc2ccccc2)c(Cl)c1C(=O)NC1CCCc2ccccc21 (stereo not given)	15	35µM*	-3%	-19%	u	3
Cc1cc(C)n(CC(=O)N2c3ccccc3Sc3ccccc32)n1	-6	-10%	0%	u	14%	-3
O=C(Cn1c(=O)oc2cc(S(=O)(=O)N3CCCC3)ccc21)NCc1ccc(F)cc1	4	3%	8%	x	6.6µM*	-5
O=C(N/N=C/C1CCCCC1)c1ccccn1	166*	13%	117%	143%	119%	49*
CC(=O)Nc1nc(-c2ccccc2)nc(C)c1C(C)=O	3	7%	-1%	21%	1.9µM*	-3
